Compounds with a hit are over-represented: about 1.1% of the library has one in this group of screens.
FBPA Giardia inh = blocks Giardia fructose-bisphosphate aldolase activity; purified Giardia FBPA; AID 2451; Potency, µM (series often up to 59.6 µM), usual class: inhibitors; hit rate 0.71% among 290,000; A8B2U2; also: nearly all actives have a fitted effect of over 55% in size
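Giardia FBPA (40 nM reagent) was preincubated 10 min at RT with compound (up to 57.5 uM final), then substrate plus GAPDH/TPI/NAD/arsenate coupling system with diaphorase/resazurin was added; resorufin fluorescence (525/598 nm) was read after 20 min.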
AmpC detergent = AmpC beta-lactamase inhibition with detergent present. P00811. AmpC hydrolysis of nitrocefin, absorbance 480 nm, 0.01% Triton. Potency, µM (top dose mostly 114 µM), actives largely listed as inhibitors. hit rate 0.041% among 370,000; also: nearly all actives have a fitted effect of over 25% in size
Target sequence (P00811 whole entry, looked up): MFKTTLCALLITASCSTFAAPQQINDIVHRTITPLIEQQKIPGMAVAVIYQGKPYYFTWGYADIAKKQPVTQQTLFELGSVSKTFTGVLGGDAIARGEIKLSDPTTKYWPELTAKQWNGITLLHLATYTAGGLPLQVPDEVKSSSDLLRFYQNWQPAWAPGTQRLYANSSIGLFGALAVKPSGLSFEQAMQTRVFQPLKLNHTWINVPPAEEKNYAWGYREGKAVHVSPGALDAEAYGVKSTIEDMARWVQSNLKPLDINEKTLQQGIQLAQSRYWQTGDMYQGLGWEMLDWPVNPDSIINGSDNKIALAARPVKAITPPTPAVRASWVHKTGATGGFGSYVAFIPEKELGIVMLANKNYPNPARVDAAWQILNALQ
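AmpC (5.3 nM in the dispensed reagent) in 20 mM phosphate pH 7.0 with 0.01% (detergent screen) or 0.0001% Triton X-100 was preincubated with compounds for 15 min at room temperature. Nitrocefin was then added from an 800 uM solution, and hydrolysis was followed at 480 nm.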
AmpC no deterg = AmpC beta-lactamase inhibition without detergent. hit rate 0.52% among 330,000. P00811. AmpC nitrocefin hydrolysis, absorbance 480 nm, 0.0001% Triton. Potency, µM (series often up to 57.1 µM), hits mostly inhibitors; also: nearly all actives have a fitted effect of over 20% in size
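AmpC (5.3 nM in the dispensed reagent) in 20 mM phosphate pH 7.0 with 0.01% (detergent screen) or 0.0001% Triton X-100 was preincubated with compounds for 15 min at room temperature. Nitrocefin was then added from an 800 uM solution, and hydrolysis was followed at 480 nm.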
AMA1 RON2 block = disrupts binding of P. falciparum AMA1 to RON2; AlphaScreen AMA1-biotinylated RON2 peptide binding; Potency, µM (series often up to 58.2 µM), usual class: inhibitors; hit rate 0.2% among 360,000; AID 720542; also: nearly all actives have a fitted effect of over 45% in size
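AMA1 (3D7) with his tag at 25 nM final met compounds first, then biotinylated RON2 peptide at 25 nM; detection used donor plus acceptor beads, 10 µg/mL apiece, read by AlphaScreen after 30 min at room temperature.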
Large screens that a line does not name were inactive. Calls follow the shape of the dose curve; as a rule, active = well fitted curve in the direction sought with a large enough effect; inconclusive = small, poorly fitted or top-dose-only effect, or another doubt; inactive = no such curve, though single readings can be large; an effect the other way counts as inactive or inconclusive.

COc1ccc(-c2ccc(C(=O)NCc3ccccc3)c3occc23)c(C)c1	none (no result: FBPA Giardia inh, AmpC detergent, AmpC no deterg)
CCOC(=O)c1c(NC(=O)C2=C(C)NC(=S)NC2c2ccc(CC)cc2)sc(C)c1C (centres undefined)	AmpC no deterg 13µM (no result: AMA1 RON2 block)
COc1cc(O)c(C(CCN2CCN(c3ccccc3)CC2)c2ccc3c(c2)OCO3)c(OC)c1 (centres undefined)	FBPA Giardia inh inconclusive, AMA1 RON2 block 16µM
Cc1ccc(Sc2c(C)nn(C(=O)COc3ccccc3)c2C)cc1	none (no result: FBPA Giardia inh, AmpC no deterg, AMA1 RON2 block)
CC1CCN(S(=O)(=O)c2ccc(NC(=O)c3cccs3)cc2)CC1	AmpC detergent inconclusive, AmpC no deterg 28µM
Cc1cc2nc(-c3ccco3)cc(C(F)(F)F)n2n1	AmpC no deterg 10µM
CN1CCN(S(=O)(=O)c2ccc(NC(=O)c3cccs3)cc2)CC1	none (no result: AmpC no deterg)
NS(=O)(=O)c1ccc(N=Nc2c(O)[nH]c(=S)[nH]c2=O)cc1	none
C=CC1=C(C(=O)O)N2C(=O)C(NC(=O)Cc3ccccc3)C2SC1 (centres undefined)	FBPA Giardia inh 15.8µM
O=C(O)c1cccc(S(=O)(=O)Nc2ccc([N+](=O)[O-])cc2O)c1	none
CCOc1ccc(S(=O)(=O)Nc2cc(SCC(=O)O)c(O)c3ccccc23)cc1	FBPA Giardia inh 6.3µM, AmpC detergent inconclusive, AMA1 RON2 block inconclusive
CCCOc1cccc(-c2cc(C(=O)NN)c3ccccc3n2)c1	AmpC no deterg 10µM
O=C(O)c1ccccc1-c1c2cc(I)c(=O)c(I)c-2oc2c(I)c(O)c(I)cc12	AMA1 RON2 block 7.94µM (no result: AmpC detergent, AmpC no deterg)
O=C(CN(c1ccc(Br)cc1)S(=O)(=O)c1ccc(Cl)c([N+](=O)[O-])c1)NCC1CCCO1 (centres undefined)	none (no result: FBPA Giardia inh, AmpC detergent, AmpC no deterg)
COc1cc(OC)c2ccc(=O)oc2c1C(CCN1CCOCC1)c1ccc(N(C)C)cc1 (centres undefined)	none (no result: AmpC detergent, AmpC no deterg, AMA1 RON2 block)
COC(=O)C1=C(C(=O)OC)[C@@H]2N(Cc3ccccc3)c3ccccc3[C@@]23C[C@@H](C(=O)OC)N(S(=O)(=O)c2ccc(Br)cc2)C3=N1	none (no result: AmpC detergent, AmpC no deterg, AMA1 RON2 block)
O=C(COC(=O)c1ccc(O)cc1)Nc1cccc(S(=O)(=O)N2CCCCC2)c1	AmpC no deterg 8.91µM
O=C(NCc1ccc2c(c1)OCO2)C(=O)NCC1OCCN1S(=O)(=O)c1ccccc1 (centres undefined)	none (no result: FBPA Giardia inh, AmpC detergent, AmpC no deterg)
O=C(NCC(=O)N1CCCC(C(F)(F)F)C1)c1ccco1 (centres undefined)	none (no result: FBPA Giardia inh)
COc1ccc(C2CC(=O)Oc3c(C(CCN4CCCC(C)C4)c4ccc(N(C)C)cc4)c(OC)cc(OC)c32)cc1 (centres undefined)	AMA1 RON2 block 18µM
N#Cc1c(-c2ccccc2)cc(-c2ccco2)c(C#N)c1N	FBPA Giardia inh inconclusive, AmpC no deterg 14.1µM (no result: AMA1 RON2 block)
Cc1ccc(Cl)cc1NC(=O)CCCn1c(=O)c2cccn2c2ccccc21	none (no result: FBPA Giardia inh, AmpC no deterg, AMA1 RON2 block)
Cc1cc(C(=O)CSc2nnc(-c3ccco3)o2)c(C)n1Cc1ccco1	AmpC detergent inconclusive
COc1ccc(C2CC(c3cccc(Cl)c3)n3nc(N)nc3N2)cc1 (centres undefined)	AmpC detergent inconclusive, AmpC no deterg 0.891µM
NS(=O)(=O)c1ccc(NC(=O)COC(=O)c2cn(-c3ccccc3)nc2-c2ccc(F)cc2)cc1	AmpC no deterg 13µM
CC(/C=N/NC(=O)c1ccccc1F)=C\c1ccccc1	none
CCc1ccc(S(=O)(=O)Nc2cc(SCC(=O)O)c(O)c3ccccc23)cc1	FBPA Giardia inh 4.5µM, AmpC detergent inconclusive, AMA1 RON2 block inconclusive
COc1cc(OC)c2c(-c3ccccc3)cc(=O)oc2c1C(CCN1CCN(c2ccccc2)CC1)c1ccc(N(C)C)cc1 (centres undefined)	AMA1 RON2 block 7.9µM
COc1cc(C2CC(=O)Oc3c(C(CCN4CCN(c5ccccc5)CC4)c4ccc(N(C)C)cc4)c(OC)cc(OC)c32)cc(OC)c1OC (centres undefined)	AMA1 RON2 block 14µM
Clc1ccc(/C=N/Nc2nc(Cl)nc3ccccc23)cc1	AmpC no deterg 17.8µM
CNS(=O)(=O)c1ccc(CNC[C@H]2O[C@@H](n3ccc(N)nc3=O)[C@H](O)[C@@H]2O)cc1	none (no result: FBPA Giardia inh, AmpC detergent, AmpC no deterg)
CCOC(=O)C1=C(C)NC(=S)NC1c1ccc(OC(=O)c2ccco2)cc1 (centres undefined)	none
O=C1/C(=C/c2ccco2)SC(=S)N1CC1CCCO1 (centres undefined)	FBPA Giardia inh inconclusive, AMA1 RON2 block inconclusive
NS(=O)(=O)c1ccc(N=Nc2ccc(=O)[nH]c2O)cc1	FBPA Giardia inh 5.61µM
Cc1ccc(NS(=O)(=O)c2cc(NC(=O)C(C)Oc3ccccc3)ccc2C)c(C)c1 (centres undefined)	AmpC detergent inconclusive
COc1ccc(OC)c(Nc2c3ccccc3nc3ccccc23)c1	AMA1 RON2 block 20µM
O=C(CNCc1ccccc1)Nc1ccccc1-c1ccccc1	none
COc1ccccc1-c1cc(C(=O)N2CCN(c3ccccc3OC)CC2)no1	none
NS(=O)(=O)c1ccc(NC(=O)/C=C/c2cn(-c3ccccc3)nc2-c2cccc(Cl)c2)cc1	AmpC no deterg 2.5µM
O=C(CC1N=C2c3ccccc3N=C(SCc3ccccc3Cl)N2C1=O)NCCc1ccccc1 (centres undefined)	none (no result: FBPA Giardia inh, AmpC no deterg, AMA1 RON2 block)
COc1cccc(Cc2nc3ccccc3nc2SCC(=O)Nc2ccccc2F)c1	none (no result: FBPA Giardia inh, AmpC no deterg, AMA1 RON2 block)

Screens: PubChem, National Center for Advancing Translational Sciences (NCATS)
